Screening results (PubChem)
This is a sample that favours compounds with a hit; in the whole collection about 2.9% have one here.
MEKK2mut PB1 HTS – signal of MEK5 binding to mutant human MEKK2 PB1 domain. actives 0.35% (n = 290,000). AID 1530. bead flow cytometry, Alexa488-MEK5 binding to MEKK2 mutant. percent response, % at 10 µM; in the data active = percent response above about 24%, passing the limit was not always enough
FID counter – fluorescent intercalator displacement, NS3 helicase counter-screen; DNA fluorescent intercalator displacement, fluorescence; inhibition, % at 7.9 µM; actives 0.17% (n = 290,000); AID 1845; in the data active = inhibition above about 37%;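 also: 0% = vehicle and 100% = reference compound; higher means more ethidium bromide displaced from hairpin DNA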
dFosB act – enhances mouse delta FosB homodimer DNA binding. P13346. purified delta FosB, TAMRA-CDK5 oligo fluorescence polarization; percent of positive-control signal above neutral wells. activation, % at 25 µM. actives 0.99% (n = 340,000). AID 493131;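 active = mean activation above about 17%, with every replicate also reaching it, limit read from the data, passing the limit was not always enough; inconclusive = only one of the two conditions met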
Target sequence (P13346 whole entry, looked up): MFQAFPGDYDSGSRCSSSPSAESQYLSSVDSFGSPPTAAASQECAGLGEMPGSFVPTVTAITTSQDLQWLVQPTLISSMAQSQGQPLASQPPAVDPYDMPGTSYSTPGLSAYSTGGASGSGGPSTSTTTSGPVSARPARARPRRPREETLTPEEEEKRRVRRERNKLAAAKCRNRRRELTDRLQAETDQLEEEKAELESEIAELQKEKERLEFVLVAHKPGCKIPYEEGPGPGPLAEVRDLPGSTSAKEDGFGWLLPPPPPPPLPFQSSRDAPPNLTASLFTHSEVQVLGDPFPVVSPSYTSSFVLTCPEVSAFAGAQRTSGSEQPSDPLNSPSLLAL
MEKK3 PB1 HTS – modulators (inhibitors or enhancers) of MEK5 binding to human MEKK3 PB1 domain. Q99759. bead-based flow cytometry, Alexa488-MEK5 binding to MEKK3; actives lie on both sides; 0 = blocked by unlabeled MEK5, 100 = vehicle. binding response (% of control), % at 10 µM. actives 1.4% (n = 290,000). AID 1529;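 active = binding response more than 3 SD above or below the average of its plate-row segment, actives on both sides; inconclusive = wells at one plate position flagged as instrument error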;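 also: Alexa488 bead fluorescence after subtracting the streptavidin-only scavenger bead signal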
MEKK2wt PB1 HTS – raises or lowers MEK5 binding to wildtype human MEKK2 PB1 domain; actives 1.1% (n = 290,000); Q9Y2U5; bead flow cytometry, Alexa488-MEK5 binding to MEKK2 WT; actives lie on both sides; binding response (% of control), % at 10 µM; in the data active = binding response below about 67% or above about 130%; inconclusive = no clear call, values can overlap the other calls; inactive = in between
* marks the source's active call; other numbers are inactive results; ? = inconclusive; / = not tested or not shown; ! = a repeat was not active; [ ] = dose if it differs, or a comment.

SMILES	MEKK2mut PB1 HTS	FID counter	dFosB act	MEKK3 PB1 HTS	MEKK2wt PB1 HTS
CCN1CCN(C(=O)c2ccc3c(c2)c(C)c(C)n3Cc2ccccc2)CC1	-8	6	-10	100	107
COc1ccc(Nc2nc(OC)nc(OC)n2)cc1	-3	-12	-1	96	95
Cc1ccc(NC(=O)c2nc[nH]c2C(=O)NCC(=O)OC(C)(C)C)cc1	0	/	-2	85	103
C#CCOCCOCCOCCNc1nc(N2CCN(C(=O)[C@H]([C@@H](C)CC)n3cc([C@@H](N)CO)nn3)CC2)nc(N2CCN(C(=O)[C@H](CCCCN)n3cc([C@@H](N)C(C)CC)nn3)CC2)n1 (stereo partly specified)	14	52*	-8	106	124
O=C(Nc1cccnc1)c1cc2c(s1)-c1ccccc1OC2	0	-7	0	101	103
O=C(Nc1cccnc1)c1ccc(CN2CCc3ccccc3C2)cc1	2	-1	-6	102	103
Cc1nc(NC2=NCN(C3CCCCC3C)CN2)nc2ccccc12 (stereo unspecified)	11	7	/	102	139*
COC(=O)CCC(=O)OC1(C)C(=O)C2=CN(CC3CC3)C(c3ccc(OC)cc3)=CC2=C(Br)C1=O (stereo unspecified)	-8	/	-1	93	-10*
Cc1cc(C)c(S(=O)(=O)c2ccccc2)c(=O)[nH]1	1	2	5	101	102
Cc1ccc(NC(=S)N/N=C/c2c(C)[nH]c3ccccc23)cc1	50	11	-3	110	38*
CCc1noc(C)c1C(=O)N1CCCC(CCC(=O)NCc2ccc(F)c(F)c2)C1 (stereo unspecified)	-2	-14	7	101	103
O=C(CN1CCCC1)N/N=C/c1c(O)ccc2ccccc12	19	1	5	110	113
COc1cc(C2C(C#N)=C(N)N(N(C)C)C3=C2C(=O)CCC3)ccc1O (stereo unspecified)	-3	-1	-7	102	101
Nc1nc(SCc2ccccc2)c2ncn(C3CCCO3)c2n1 (stereo unspecified)	/	/	-1	/	/
COc1cccc(/C=C2\Sc3ccc(C(=O)NCc4cccnc4)cc3N(C)C2=O)c1	5	-25	-10	107	115
Cc1c(F)cccc1NC(=O)c1ccc2c(c1)CCN2S(C)(=O)=O	8	-9	-3	98	100
Cc1ccc(CNC(=O)c2cc(C)nn2-c2ccccc2)cc1	18	-7	2	115	116
CCN1C(=N)N(c2ccccc2)C(=O)C(CC)(CC)C1=O	/	/	3	/	/
O=c1c2c(-c3cccs3)csc2ncn1-c1ccccc1	19	-2	-6	96	15*
COc1cc([C@H]2c3[nH]c4ccccc4c3C[C@H]3C(=O)N4[C@@H](c5cc(OC)c(OC)c(OC)c5)c5[nH]c6ccccc6c5C[C@H]4C(=O)N23)cc(OC)c1OC	1	-18	-8	102	99
CCn1c(C)nc2cc(C(=O)N/N=C/c3ccc(O)c(O)c3O)ccc21	-1	-25	-12	98	97
NC(=O)c1sc2nc(-c3ccccc3)c3c(c2c1N)CCCC3	-1	-17	-5	100	97
CC1CCCCN1CCNC(=O)c1ccc2c(=O)n(Cc3ccc(Cl)cc3)c(=S)[nH]c2c1 (stereo unspecified)	33*	24	-52	107	169*
CCn1c(C)c(C)c2cc(C(=O)NCCCN3CCN(C)CC3)ccc21	12	9	6	100	99
COc1ccc(-c2cc3c(=O)n(CC(=O)NCCCN4CCC(N5CCCCC5)CC4)nc(C)n3n2)cc1	11	42*	-8	105	141
SMILES	MEKK2mut PB1 HTS	FID counter	dFosB act	MEKK3 PB1 HTS	MEKK2wt PB1 HTS
CCOc1cccc(-c2nn(-c3ccccc3)cc2/C=C(/C#N)C(=O)NCCCn2ccnc2)c1	2	5	-20	102	121
CCN(CC)CCCNC(=O)c1ccc(N2CCCCC2)c(NS(=O)(=O)c2ccc(C)cc2)c1	-3	51*	-10	94	108
CCC1Oc2ccc(C)cc2N(CC(=O)NCCN2CCOCC2)C1=O (stereo unspecified)	-2	0	2	103	100
COc1ccc(-c2cc3c(=O)n(CC(=O)NCCCN4CCC(N5CCCCC5)CC4)ncn3n2)cc1	8	40*	0	102	122
C#CCOCCOCCOCCNc1nc(N2CCN(C(=O)[C@H](CCCCN)n3cc([C@@H](N)CO)nn3)CC2)nc(N2CCN(C(=O)[C@H](Cc3ccc(O)cc3)n3cc([C@@H](N)CC(C)C)nn3)CC2)n1	10	54*	-2	96	117
c1cc2ccc3ccc(CN4CCOCC4)c4ccc(c1)c2c34	2	6	31*	100	103
CN(C)c1ccc(NC(=O)c2sc(SCC(=O)Nc3ccc(Br)cc3)nc2N)cc1	8	5	28*	98	100
c1ccc(-n2ncc3c(N4CCN(c5ccccn5)CC4)nc(N4CCCCCC4)nc32)cc1	7	-12	2	114	111
CCN(C(=O)COC(=O)/C=C/c1ccc2c(c1)OCO2)c1c(N)n(Cc2ccccc2)c(=O)[nH]c1=O	/	/	164*	/	/
CC(=O)Nc1cc2cc(NS(=O)(=O)c3ccc(C)cc3)ccc2oc1=O	3	-1	155*	102	99
CCOc1cc(/C=C2\SC(=Nc3ccc(F)cc3)N(c3ccc(F)cc3)C2=O)ccc1OCC(=O)O	-9	44*	/	102	85
Cc1ccc(N2CCN(C(=O)c3cc(C(=O)c4ccccc4C)c[nH]3)CC2)c(C)c1	-9	-2	-2	100	92
NC(=O)Cn1c(=O)n(CCc2ccccc2)c(=O)c2c3c(sc21)CCCC3	6	-3	3	108	112
CC12CCC(C(=O)NCc3ccc4c(c3)OCO4)(C(=O)C1=O)C2(C)C (stereo unspecified)	6	-2	4	111	123
CCN1CCCC1CNC(=O)c1ccc2c(c1)NC(=O)/C(=C\c1ccc(OC)c(OC)c1)S2 (stereo unspecified)	25*	23	44*	91	153*[inhibitor]
C#CCOCCOCCOCCNc1nc(N2CCN(C(=O)[C@H]([C@@H](C)O)n3cc(CCCCN)nn3)CC2)nc(N2CCN(C(=O)[C@H](Cc3ccc(O)cc3)n3cc(CCO)nn3)CC2)n1	-5	9	-2	83	95
COc1cc2[nH]c(=S)n(Cc3cccs3)c(=O)c2cc1OC	0	0	19*	96	94
O=C(Nc1ccc2oc(-c3ccccc3Cl)nc2c1)c1cncc(Br)c1	5	4	64*	104	99
Cc1cc(=O)oc2cc(OCC(=O)NCc3ccco3)ccc12	3	94*	-9	116	98
CCCN1C/C(=C/c2ccc3c(c2)OCO3)C(=O)/C(=C/c2ccc3c(c2)OCO3)C1	1	-16	3	136*	109
CCN=C1SC(C(=O)Nc2cccc(OCC)c2)CC(=O)N1CC (stereo unspecified)	4	-19	-4	104	104
O=C(COC(=O)C1CC(=O)N(CCc2ccccc2)C1)c1ccc[nH]1 (stereo unspecified)	/	/	2	/	/
Cc1cccc(C(=O)Nc2ccc(C(=O)N/N=C/c3cccnc3)cc2)c1	5	-11	-4	101	103
O=C1C=C(c2ccc(Oc3ccccc3)cc2)C[C@@H](c2ccc(F)cc2)C1	/	/	-6	/	/
Cc1ccc2oc(=O)c3cc(C(=O)NCCCN4CC(C)CC(C)C4)sc3c2c1 (stereo unspecified)	13	20	-24	101	142*
